ALOX12 inh: inhibitors of human 12S-lipoxygenase ALOX12 | 580,000 compounds, 1.1% hits | Potency, µM (titrated, usually from 108 µM), without a hit: at the top dose activity change, negative = inhibition, usual class: inhibitors | AID 1671190 | purified 12hLO, xylenol orange hydroperoxide absorbance | P18054; note: % is set by controls: 0 for no effect and ±100 for the full control effect
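Hydroperoxide product was detected by ferrous iron/xylenol orange as the 573 to 405 nm absorbance ratio. Arachidonic acid at 40 uM (final) was turned over for 30 min at room temperature by 150 nM human 12hLO, pH 7.0 Hepes buffer, after 15 min compound preincubation.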
BAZ2B block: inhibitors of human BAZ2B bromodomain; Q9UIF8; AlphaScreen BAZ2B-H3K14Ac peptide displacement; Potency, µM (doses to about 114 µM), inactives show at the top dose activity change, negative = inhibition, usual class: inhibitors; 360,000 compounds, 4.4% hits; note: % is set by controls: 0 for no effect and ±100 for the full control effect; nearly all actives have a fitted effect of over 60% in size
Target sequence (Q9UIF8 whole entry, looked up): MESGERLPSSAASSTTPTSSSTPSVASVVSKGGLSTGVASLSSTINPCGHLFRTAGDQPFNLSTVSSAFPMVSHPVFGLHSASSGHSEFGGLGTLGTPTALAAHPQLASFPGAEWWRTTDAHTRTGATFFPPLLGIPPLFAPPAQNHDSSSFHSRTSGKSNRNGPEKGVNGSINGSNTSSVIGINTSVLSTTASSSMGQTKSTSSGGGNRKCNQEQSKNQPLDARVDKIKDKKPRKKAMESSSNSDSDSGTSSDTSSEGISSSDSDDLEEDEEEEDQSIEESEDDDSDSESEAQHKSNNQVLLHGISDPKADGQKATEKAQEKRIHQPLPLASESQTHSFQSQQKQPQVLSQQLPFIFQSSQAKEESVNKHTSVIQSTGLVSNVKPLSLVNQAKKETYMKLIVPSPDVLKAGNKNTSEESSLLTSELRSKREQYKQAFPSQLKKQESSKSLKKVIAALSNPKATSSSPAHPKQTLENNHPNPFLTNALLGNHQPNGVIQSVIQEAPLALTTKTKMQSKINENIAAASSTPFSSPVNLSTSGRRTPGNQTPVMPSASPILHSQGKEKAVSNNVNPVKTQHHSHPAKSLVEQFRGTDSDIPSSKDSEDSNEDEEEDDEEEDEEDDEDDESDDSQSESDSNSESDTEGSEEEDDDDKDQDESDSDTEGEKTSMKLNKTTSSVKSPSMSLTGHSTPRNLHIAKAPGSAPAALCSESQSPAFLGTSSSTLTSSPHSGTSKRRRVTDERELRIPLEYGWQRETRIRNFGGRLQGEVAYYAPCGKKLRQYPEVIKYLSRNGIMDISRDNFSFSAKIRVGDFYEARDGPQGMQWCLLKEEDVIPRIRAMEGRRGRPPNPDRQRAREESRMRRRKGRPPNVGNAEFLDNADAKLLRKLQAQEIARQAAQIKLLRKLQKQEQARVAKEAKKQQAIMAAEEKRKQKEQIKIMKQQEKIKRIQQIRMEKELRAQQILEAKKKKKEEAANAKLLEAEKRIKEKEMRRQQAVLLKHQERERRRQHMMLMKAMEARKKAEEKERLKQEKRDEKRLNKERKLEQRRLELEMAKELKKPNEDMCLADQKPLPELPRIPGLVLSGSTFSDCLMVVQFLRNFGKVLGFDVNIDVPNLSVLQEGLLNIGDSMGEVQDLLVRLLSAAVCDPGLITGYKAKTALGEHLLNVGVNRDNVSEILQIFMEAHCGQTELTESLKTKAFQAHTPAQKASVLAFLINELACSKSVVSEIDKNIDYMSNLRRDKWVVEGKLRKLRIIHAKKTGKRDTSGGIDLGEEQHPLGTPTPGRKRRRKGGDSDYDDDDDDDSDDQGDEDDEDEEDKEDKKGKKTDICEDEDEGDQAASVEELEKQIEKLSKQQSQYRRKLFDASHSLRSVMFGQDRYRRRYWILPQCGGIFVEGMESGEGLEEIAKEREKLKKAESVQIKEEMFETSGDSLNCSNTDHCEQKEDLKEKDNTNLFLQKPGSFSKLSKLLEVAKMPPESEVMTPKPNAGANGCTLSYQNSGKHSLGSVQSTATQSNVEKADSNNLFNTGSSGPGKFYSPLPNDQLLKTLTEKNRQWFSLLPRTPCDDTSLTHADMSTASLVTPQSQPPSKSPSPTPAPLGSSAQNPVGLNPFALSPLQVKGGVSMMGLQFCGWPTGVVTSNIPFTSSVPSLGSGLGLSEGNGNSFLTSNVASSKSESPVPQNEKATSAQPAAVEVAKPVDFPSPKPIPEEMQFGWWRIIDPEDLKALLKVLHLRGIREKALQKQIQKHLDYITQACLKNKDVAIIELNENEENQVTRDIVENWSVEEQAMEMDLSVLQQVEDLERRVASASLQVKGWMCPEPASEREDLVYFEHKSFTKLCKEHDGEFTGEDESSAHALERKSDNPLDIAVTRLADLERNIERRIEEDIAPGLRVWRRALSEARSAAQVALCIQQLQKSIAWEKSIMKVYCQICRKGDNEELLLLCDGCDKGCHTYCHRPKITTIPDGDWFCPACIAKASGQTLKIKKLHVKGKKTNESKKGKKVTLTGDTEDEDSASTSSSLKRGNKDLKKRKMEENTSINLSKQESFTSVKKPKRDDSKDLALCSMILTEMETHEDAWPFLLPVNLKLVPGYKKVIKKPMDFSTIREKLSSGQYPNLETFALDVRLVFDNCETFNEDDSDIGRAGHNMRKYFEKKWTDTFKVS
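Multi-concentration screen (max 110 uM) measuring displacement of acetylated histone H3 peptide from BAZ2B by AlphaScreen, using 50 nM protein, 50 nM peptide and 10 ug/mL streptavidin donor plus Ni-chelate acceptor beads.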
PLK1 PBD inh: blocks phosphopeptide binding to human PLK1 polo-box domain; P53350; 360,000 compounds, 2.8% hits; Plk1 PBD binding of FITC phosphopeptide, fluorescence polarization; Potency, µM, inactives show max response, negative = inhibition, usual class: inhibitors; note: series mostly up to about 57 µM; % is set by controls: 0 for no effect and ±100 for the full control effect; nearly all actives have a fitted effect of over 65% in size
HP1b chromo inh: inhibitors of HP1-beta chromodomain binding to methylated histone tails | P83916 | AlphaScreen HP1-beta / biotin-H3K9me3 peptide binding | Potency, µM (doses to about 114 µM), inactives show at the top dose activity change, negative = inhibition, most hits filed as inhibitors | 390,000 compounds, 0.56% hits | AID 540317; note: nearly all actives have a fitted effect of over 70% in size
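HP1-beta protein (50 nM final) preincubated 30 min at room temperature with biotinylated H3(1-18)K9me3 peptide (50 nM) in PBS pH 7.4, 0.01% Tween-20, then compound added for 30 min. AlphaScreen streptavidin donor/nickel chelate acceptor beads (10 ug/mL final), 30 min dark, luminescence read.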
G9a inh: inhibitors of human histone lysine methyltransferase G9a. G9a H3K9 monomethylation, AlphaScreen, 2 h. 350,000 compounds, 8.8% hits. Potency, µM (top dose mostly 102 µM), without a hit: at the highest dose activity, negative = inhibition, hits mostly inhibitors. Q96KQ7; note: % is set by controls: 0 for no effect and ±100 for the full control effect; nearly all actives have a fitted effect of over 75% in size
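Chemiluminescent proximity detection of H3K9 monomethylation, read after 10 min bead incubation in the dark. Reaction: 20 nM G9a, 500 nM biotin-H3K9 peptide, 20 uM SAM cofactor, 2 h, room temperature, following 15 min enzyme-compound preincubation.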
JMJD2A Tudor: blocks the human JMJD2A Tudor domain | AlphaScreen JMJD2A-Tudor / H3K4me3 peptide binding | AID 504339 | 390,000 compounds, 4.4% hits | Potency, µM (doses to about 114 µM), inactives show at the highest dose activity change, negative = inhibition, usual class: inhibitors; note: % is set by controls: 0 for no effect and ±100 for the full control effect; nearly all actives have a fitted effect of over 50% in size
* = called active by the depositor; u = inconclusive; x = no result given; [ ] = remark or other dose. The list is not random: actives were taken first. Their share in the collection is about 9%. Calls come from the whole dose curve; as a rule, active = well fitted curve in the direction sought with a large enough effect; inconclusive = small, poorly fitted or top-dose-only effect, or another doubt; inactive = no such curve, though single readings can be large; an effect the other way counts as inactive or inconclusive. Potency is the fitted concentration of half-maximal effect.

SMILES	ALOX12 inh	BAZ2B block	PLK1 PBD inh	HP1b chromo inh	G9a inh	JMJD2A Tudor
CC1CCN(S(=O)(=O)c2cc(C(=O)NCc3ccc(N(C)C)cc3)n(C)c2)CC1	-23%	35µM*	x	-9%[57 µM]	10µM*	56µM*
CCCn1nnc(NC(=S)NC(=O)CC)n1	u	-33%	0%	u	8.9µM*	2.8µM*
Cc1ccc(S(=O)(=O)Nn2c(C)ccc2C)cc1	u	u	-19%	0%	-10%[2.33 µM]	50µM*
O=C(Nc1ccc(O)c(-c2nc3ccccc3s2)c1)c1cc(=O)c2ccccc2o1	2%	-3%	-19%	1%	-6%[59 µM]	-18%
Cc1cc(C)nc(NS(=O)(=O)c2ccc(NC(=O)Cn3c(=O)oc4ccccc43)cc2)n1	1%	7%	1%	43%	79µM*	-3%
Cc1cc(C)cc(NC(=O)CSc2nc(-c3ccccc3)c3cc(F)ccc3n2)c1	-11%	-1%	x	24%	-3%[59 µM]	-18%
Cc1nc(-c2nc(-c3c(C(=O)NNC(=O)Nc4cccc(Cl)c4)noc3C)cs2)cs1	266%	-1%	-3%	14%	7%	-10%
CC1=CCc2c(cc3oc(C)cc(=O)c3c2O)OC1	x	x	x	x	-39%[2.33 µM]	x
Cc1ccc(N/N=C2\CCS(=O)(=O)c3sccc32)cc1	u	u	-2%	13%	8.9µM*	u
COc1ccc(/C=N/NC(=O)CN2CCCc3ccccc32)c(OC)c1	0%	50µM*	-10%	u	u	50µM*
Cc1ccc2nc(NC(=O)c3ccco3)sc2c1	-8%	10%	-3%	22%	-17%	2%
CC(C)(C)C(=O)NC(=S)N1CCc2ccccc21	u	u	-14%	-22%[57 µM]	20µM*	-29%
CCCCC(=O)NC(c1ccc(Cl)cc1Cl)c1ccc2cccnc2c1O (configuration not stated)	29%	u	3.4µM*	28%	x	u
COC(=O)C1=C(C)N(Cc2ccccc2)C(=S)N[C@H]1c1cccc(F)c1	u	u	u	25%	-19%	-33%
C=CCNC(=O)[C@@H]1Cc2cn(CC=C)c3cccc(c23)[C@H](CC(C)C)N1	9%[176 µM]	x	x	x	x	x
O=C(COC(=O)c1cc([N+](=O)[O-])ccc1N1CCOCC1)Nc1c(Cl)cccc1C(F)(F)F	242%	-8%	-3%	20%	71%	-6%
O=C(CN1CCN(c2ccc([N+](=O)[O-])c3cnccc23)CC1)Nc1ccccc1F	11%	x	x	x	x	x
COc1ccc(/C=N/Nc2nncn2N)cc1Br	58%	u	-20%	5%	x	-22%
O=C(/C=C/c1ccc(O)c(O)c1)NC(=O)c1ccccc1O	40µM*	50µM*	-6%	u	5%[12.7 µM]	63µM*
CCN(C[C@H]1N[C@@](CC)(C(=O)OC)[C@H]2C(=O)N(C)C(=O)[C@@H]12)C(=O)COc1ccccc1	-30%	x	-5%	46%	x	-3%
NC(=O)C[C@H](N)c1cn([C@@H](CC(N)=O)C(=O)N2CCNCC2)nn1	-7%	u	-2%	-4%	-15%[2.33 µM]	79µM*
O=c1[nH]c(/C=C/c2ccc3c(c2)OCO3)c([N+](=O)[O-])c(=O)[nH]1	x	-4%	x	x	u	x
COc1cc(-c2nnc(SCC(=O)Oc3ccc(C)cc3C)o2)cc(OC)c1OC	-16%	u	x	3%	u	-27%
O=c1cc(-c2ccccc2)nc2c(-c3ccccc3)c(C(F)(F)F)[nH]n12	u	17%	17µM*	84%	12%	43%
COc1ccccc1NC(=O)N1CCCC(c2nc3c(nnn3Cc3ccc(C)cc3)c(=O)[nH]2)C1 (configuration not stated)	0%	-3%	-3%	24%	u	-5%

Compound activity: PubChem BioAssay, National Center for Advancing Translational Sciences (NCATS)
